# Screens deposited in PubChem BioAssay by National Center for Advancing Translational Sciences (NCATS).
# Hits are enriched below; roughly 11% of the tested compounds scored in any of these assays.
# Tau fibril ThT = blocks human tau fibril formation measured by thioflavin T. Potency, µM (top dose mostly 57.4 µM), for the others: at the top dose activity, negative = inhibition, usual class: inhibitors. AID 1460. recombinant tau K18 P301L, heparin-induced fibrillization, ThT fluorescence. 2.1% of 270,000 active; note: potency is the fitted concentration of half-maximal effect; nearly all actives have a fitted effect of over 55% in size
# Target sequence (P10636 561-689 P618L limits assumed): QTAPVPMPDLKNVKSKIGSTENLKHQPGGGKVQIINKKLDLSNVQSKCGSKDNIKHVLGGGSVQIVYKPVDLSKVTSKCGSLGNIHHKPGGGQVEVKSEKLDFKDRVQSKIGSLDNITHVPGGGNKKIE
#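 Heparin-induced (20 uM) aggregation of recombinant human K18 P301L tau, 15 uM unlabeled with 0.24 uM labeled, pH 7 acetate buffer, 6 hr at 37 C with compound. Fibrils quantified by 30 uM ThT fluorescence after 1 hr ambient incubation.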
# Sfp inh = Sfp phosphopantetheinyl transferase inhibition. Biochemical Sfp PPTase activity, qHTS. Potency, µM, without a hit: largest response in the series, negative = inhibition, usual class: inhibitors. AID 1490. Q9F4F7. 3.5% of 310,000 active;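 note: the enzyme is Sfp with the accession as filed and its product quenches rhodamine fluorescence; potency is the fitted concentration of half-maximal effect; 0% = enzyme reaction without inhibitor and -100% = no enzyme wells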
#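 Step 1, compound plus 15 nM Sfp-PPTase, 15 min, room temperature. Step 2, add rhodamine-CoA (5 uM) and BHQ-2-YbbR (12.5 uM). Step 3, read 525/598 nm fluorescence at 0 and 30 min.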
# G9a block = G9a (human) methyltransferase inhibition; Q96KQ7; G9a H3K9 monomethylation, AlphaScreen, 2 h; 8.8% of 350,000 active; AID 504332; Potency, µM (highest dose often 102 µM), without a hit: at the top dose activity, negative = inhibition, usual class: inhibitors; note: potency is the fitted concentration of half-maximal effect; nearly all actives have a fitted effect of over 75% in size
# Target sequence (Q96KQ7 913-1193 limits assumed): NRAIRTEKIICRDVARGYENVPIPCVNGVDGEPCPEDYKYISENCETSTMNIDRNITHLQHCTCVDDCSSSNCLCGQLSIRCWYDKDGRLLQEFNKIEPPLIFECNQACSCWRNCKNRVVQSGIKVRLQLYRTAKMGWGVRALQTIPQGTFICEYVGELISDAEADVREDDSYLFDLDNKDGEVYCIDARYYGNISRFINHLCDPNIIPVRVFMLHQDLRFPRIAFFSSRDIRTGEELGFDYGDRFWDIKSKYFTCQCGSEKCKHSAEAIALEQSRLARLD
#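 Chemiluminescent proximity detection of H3K9 monomethylation, read after 10 min bead incubation in the dark. Reaction: 20 nM G9a, 500 nM biotin-H3K9 peptide, 20 uM SAM cofactor, 2 h, room temperature, following 15 min enzyme-compound preincubation.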
# Coupling enz = counter-screen for Giardia aldolase inhibitors: coupling enzyme system; AID 2472; 0.67% of 290,000 active; activity change, negative = inhibition, % at 58.2 µM, hits read low; coupling enzyme system counterscreen, AmpLite Red fluorescence; in the data active = activity change below about -30%
#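 Compounds tested against the coupling enzymes alone at 57.5 uM final; readout was AmpLite Red fluorescence (525/598 nm) after 20 min at RT.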
# Tau fluor counter = counter-screen for tau fibril formation inhibitors; tau K18 P301L Alexa594 fluorescence, heparin fibrillization; Potency, µM (top dose mostly 57.7 µM), for the others: at the highest dose activity change, negative = decrease; 0.93% of 280,000 active; note: potency is the fitted concentration of half-maximal effect; nearly all actives have a fitted effect of over 55% in size
#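 Human tau K18 P301L (15 uM unlabeled, 0.24 uM Alexa 594-labeled) in 100 mM sodium acetate pH 7 with 20 uM heparin, 6 hr at 37 C. ThT 30 uM added, 1 hr ambient; Alexa 594 FP and total fluorescence read at 555/632 nm.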
# Tau fibril FP = tau fibrillization inhibition (FP) | K18 P301L tau heparin fibrillization, Alexa594 FP, 6 h | Potency, µM (highest dose often 57.7 µM), for inactives: at the highest dose activity, negative = inhibition, usual class: inhibitors | 0.39% of 280,000 active | AID 1468; note: potency is the fitted concentration of half-maximal effect; nearly all actives have a fitted effect of over 55% in size
#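 FP of Alexa 594-tau after heparin (20 uM) induction. Substrate: human K18 P301L, 15 uM unlabeled, 0.24 uM labeled. Buffer 100 mM sodium acetate pH 7. 6 hr, 37 C.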
# An asterisk follows results filed as active; ? = inconclusive; / = no result given; ! = not confirmed by another sample; [ ] = remark or other dose. Unless noted, calls come from the whole dose curve; as a rule, active = well fitted curve in the direction sought with a large enough effect; inconclusive = small, poorly fitted or top-dose-only effect, or another doubt; inactive = no such curve, though single readings can be large; an effect the other way counts as inactive or inconclusive. Unless noted, % is set by controls: 0 for no effect and ±100 for the full control effect.
SMILES,Tau fibril ThT,Sfp inh,G9a block,Coupling enz,Tau fluor counter,Tau fibril FP
COc1ccc(OC)c(N/C(C)=C/C(=O)c2ccc(Br)cc2)c1,?,-10%,?,1,-27%,2%
Cc1c(Cl)cccc1NC(=S)NNc1ncc(C(F)(F)F)cc1Cl,-17%,20%,71µM*,1,-20%,6%
CCC(NC(=O)C(C)NC)C(=O)N1CCCC1C(=O)NC1CCCc2ccccc21 (stereo unspecified),/,/,17%[2.33 µM],/,/,/
COc1ccc(OC)c(CCNc2ncnc3onc(-c4ccc(Cl)cc4)c23)c1,-12%,/,-37%[59 µM],/,?,-2%
CCC1=C2CC[C@H]3C(=O)N(c4ccccc4)C(=O)[C@H]3[C@H]2[C@@]2(C)C(=O)N(CC(=O)OC)C(=O)N2C1=O,1%,6%,/,4,1%,2%
O=c1c2ccccc2nc(/C=C/c2cccnc2)n1CCc1ccccc1,/,-10%,50µM*,-2,?,8%[11.6 µM]
Cc1ccc(NC(=O)COC(=O)[C@H](C)NC(=O)c2ccccc2)cc1S(=O)(=O)N1CCOCC1,/,12%,?,1,-5%,-6%
CC(C)NNC(=O)c1ccncc1,1%,21%,11µM*!,-1,-3%,-2%
CCn1c(=S)sc2c(=O)n(-c3ccccc3)c(SC)nc21,-8%,?,45µM*,1,-18%,4%
CCN(CC)c1ccc(NC(=O)Nc2ccc(C(C)=O)cc2)cc1,?,-17%,1.4µM*,-3,14µM*[quencher],8%
Cc1nn(Cc2ccccc2)c(Cl)c1/C=C1\NC(=S)NC1=O,-16%,40µM*,40µM*,2,-5%,1%
OCCN(CCO)Cc1ccc(Br)cc1,-5%,-1%,20µM*,1,-4%,3%
CCOC(=O)c1c(-c2ccc(C)cc2)csc1NC(=S)NC(=O)c1ccccc1,-23%,21%,-12%[59 µM],-6,?,?
O=C(NC(=S)N(CC1CCC1)CC1CCCO1)c1cccc([N+](=O)[O-])c1 (stereo unspecified),-1%,-2%,50µM*,0,-8%,0%
COc1cccc(NC2=C(C#N)C(=O)NC(c3cccc(OC)c3O)S2)c1 (stereo unspecified),32µM*,25µM*,45µM*,-1,-24%,?
CC(C)(C)OC(=O)N1CCC(c2c(C(=O)NCc3ccco3)cnn2-c2ccc(F)cc2F)CC1,-4%,/,-41%[59 µM],/,-2%,-4%
O=c1c2ccccc2[nH]c(=S)n1CCCN1CCOCC1,-9%,-9%,18µM*,0,-3%,8%
Cc1cccc(NC(=O)CN2C(=O)N/C(=C/c3ccc(C)o3)C2=O)c1,?,11µM*,35µM*,-2,-12%,-12%
COc1ccccc1C(=O)Nc1ccc(C(=O)OCc2cc(=O)n3ccsc3n2)cc1,1%,/,-4%[59 µM],/,7%,3%
CCC1(c2ccccc2)NC(=O)N(CC(=O)N(C)Cc2c(F)cccc2Cl)C1=O (stereo unspecified),/,6%,45µM*,1,/,/
Cc1ccc(CN(Cc2ccco2)C(=O)COc2ccc(Cl)cc2)o1,-7%,/,-4%[59 µM],/,-2%,-2%
CCOc1ccc(/C=N/n2c(C)nc3ccccc3c2=O)cc1,/,-1%,-33%[2.33 µM],0,/,/
COc1ccc(Cn2c(O)cc(=O)[nH]c2=O)cc1,?,45µM*,10µM*,11,-13%,-15%
Cc1ccc(C(=O)c2sc(Nc3ccc(F)cc3)nc2N)c(C)c1,-14%,/,?,/,16µM*[quencher],14%
COc1ccc(C2CC(=O)c3cc(-c4nc(-c5ccc(C)cc5)cs4)c(=O)[nH]c3C2)cc1 (stereo unspecified),-15%,/,1.8µM*,/,?,-3%
SMILES,Tau fibril ThT,Sfp inh,G9a block,Coupling enz,Tau fluor counter,Tau fibril FP
COc1ccc(N2CCN(C(C)C(=O)N3CC(C)OC(C)C3)CC2)cc1 (stereo unspecified),-23%,?,45µM*,0,-21%,2%
Cc1ccc(-n2nc(C)c(Sc3ccccc3[N+](=O)[O-])c2N)cc1,?,-20%,10µM*,0,-29%,-3%
S=C1SCN(Cc2ccco2)CN1Cc1ccco1,?,?,-32%,-1,-20%,-11%
CCOc1ccccc1CNC(=O)c1cc2c(=O)n(Cc3ccco3)ccc2nc1C,-8%,/,-4%[59 µM],/,-5%,-4%
CCC(=O)N/N=C/c1ccc(-c2ccc([N+](=O)[O-])cc2)o1,7.9µM*,-7%,/,3,-28%,2%
CCN(Cc1cccs1)C(=O)CN1CCN(S(=O)(=O)c2ccc3c(c2)OCCCO3)CC1,/,/,45µM*,/,/,/
Cc1ccccc1-n1c(SCC(=O)N2CCOCC2)nc(O)c(Cc2ccccc2)c1=O,/,-1%,/,1,/,/
Cc1c(CC(=O)N2CCCCC2)c(=O)oc2cc(O)ccc12,-2%,/,8%[59 µM],/,-8%,-5%
COc1cc(NC(=O)c2ccc(-c3nc(COc4ccccc4)c(C)o3)cc2)cc(OC)c1,-12%,/,-29%[59 µM],/,?,?
O=C(CCS(=O)(=O)c1ccccc1)N(CCCN1CCOCC1)c1nc2ccccc2s1,/,/,40µM*,/,/,/
NC(=O)CC(NC(=O)c1ccccc1)c1ccc(NCC2CC2)c([N+](=O)[O-])c1 (stereo unspecified),?,10%,-1%[12.7 µM],-1,-14%,6%
CCOc1ccccc1NC(=O)CSc1ncc(S(=O)(=O)c2ccc(C)c(C)c2)c(N)n1,-15%,/,20%[59 µM],/,?,-11%
CC1=C(c2ccc(Cl)cc2)S(=O)(=O)N=C1N1CCN(c2cccc(C(F)(F)F)c2)CC1,-13%,/,-35%[59 µM],/,-20%,5%
NC(=O)C1CCN(c2oc(-c3ccc(F)cc3)nc2S(=O)(=O)c2ccccc2)CC1,/,/,-7%[12.7 µM],/,/,/
CCOC(=O)C1=C(C)N=c2s/c(=C/c3cccc([N+](=O)[O-])c3O)c(=O)n2C1c1cc(OC)c(OC)c(OC)c1 (stereo unspecified),/,56µM*,2.2µM*,2,/,/
CC(=O)OC[C@@H]1O[C@@H](O/N=C2/C[C@@H](O)[C@@H](O)[C@@H]3[C@@H]4C(=O)N(Cc5ccccc5)C(=O)[C@H]4CC[C@H]23)[C@H](OC(C)=O)[C@H](OC(C)=O)[C@@H]1OC(C)=O,-13%[11.5 µM],?,/,1,-13%[11.6 µM],3%[11.6 µM]
Cc1csc2nc(CCNS(=O)(=O)c3ccc4c(c3)OCCO4)cn12,-7%,6%,50µM*,2,-6%,3%
COc1cc2c(cc1OC)C(COc1ccc3c(C)cc(=O)oc3c1)N(C(=O)c1cccc(C)c1)CC2 (stereo unspecified),-3%,/,-3%[59 µM],/,2%,-4%
COC(=O)CN1CCN(C(c2ccccc2)c2ccccc2)CC1,-2%,-4%,56µM*,6,6%,2%
O=C(CSc1ncnc2nc[nH]c12)c1ccc(Cl)cc1,/,50µM*,/,0,/,/
O=C(NC(=S)Nc1nc2c(s1)CSc1ccccc1-2)c1ccccc1,?,45µM*,3.5µM*,5,-25%,-4%
COc1cc2c(cc1OC)CN(Cc1cc(=O)oc3cc(C)c(Cl)cc13)CC2,?,-12%,10µM*,-4,-19%,-6%
